# Calls of active or inactive are those of the source.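 Rule for the calls, unless noted: active = visual image review flags a hit and inhibition of aggregation exceeds 20%; inconclusive = visual hit but inhibition at or below 20%; inactive = no hit on visual image review.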
# Assays:
# [1] = inhibitors of TNFa-induced NFkB p65 translocation, primary screen, imaging, HUVEC, MLSMR starter and 10KST1 sets (AID 438;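 active = inhibition above 20% together with a positive visual image hit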;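 note: compound added about 3h40 before a 20 min TNFalpha stimulation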;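 for inhibition: signal is the nuclear over cytoplasmic p65 intensity ratio per well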); details: HUVEC TNFa-induced p65 nuclear translocation; cell count: measured here: nuclei count (cytotoxicity indicator), at 2.08 µM; inhibition: at 2 µM, stronger effect = higher value, 0% TNFa-plus-vehicle, 100% no-TNFa wells
# [2] = reduction of polyQ htt aggregates in cells – imaging, exon1htt(103Q)mCFP cells, high-content imaging, primary screen (AID 483); details: exon1htt(103Q)mCFP cell line, aggregate imaging, at 2 µM; inhibition of aggregation: stronger effect = higher value; nuclei count: measured here: cell count, toxicity;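 note: compound exposure lasted 3 days before fixation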;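 for nuclei count: percent of the per-plate median nuclei count of sample wells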
# [3] = endothelial E-selectin expression blockers – imaging, HUVEC, immunofluorescence, MLSMR starter and 10KST1 sets, primary screen (AID 487;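 active = visually confirmed hit in the image check and inhibition above 20%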;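 for inhibition: signal is fraction of cell area covered by stained E-selectin grains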;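 for nuclei count: 100% = median nuclei count of all wells on the same plate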); details: HUVEC TNFalpha-induced E-selectin immunofluorescence imaging, at 2 µM; inhibition: stronger effect = higher value; nuclei count: measured here: cell number, toxicity
# [4] = target: Voltage-gated potassium channel subunit beta-2 (Rattus norvegicus) (UniProt P62483); experiment: inhibitors of rat Kvbeta2 reductase activity – biochemical, NADPH fluorescence, primary screen (AID 622;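 active = fluorescence slope higher than the sample average by over 3 SD, cut at about -0.22 in these data, passing the limit was not always enough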;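 note: slope of raw intensity against log time taken from 70 to 1610 s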); details: recombinant KvBeta, 4-cyanobenzaldehyde reduction, at 10 µM, stronger effect = higher value
# Voltage-gated potassium channel subunit beta-2 (Rattus norvegicus), sequence (P62483 whole entry, looked up): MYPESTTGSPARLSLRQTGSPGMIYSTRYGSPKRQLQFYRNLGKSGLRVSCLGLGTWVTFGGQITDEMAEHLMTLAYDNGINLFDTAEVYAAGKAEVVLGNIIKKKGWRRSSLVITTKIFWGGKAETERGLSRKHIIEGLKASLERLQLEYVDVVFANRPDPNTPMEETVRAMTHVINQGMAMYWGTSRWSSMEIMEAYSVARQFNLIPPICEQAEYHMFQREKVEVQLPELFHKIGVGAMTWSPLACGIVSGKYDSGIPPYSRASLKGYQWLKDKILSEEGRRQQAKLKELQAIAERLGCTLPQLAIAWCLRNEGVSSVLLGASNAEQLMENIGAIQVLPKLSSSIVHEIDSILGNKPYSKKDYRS
# [5] = target: Voltage-gated potassium channel subunit beta-2 (Rattus norvegicus) (UniProt P62483); experiment: enhancers of rat Kvbeta2 NADPH turnover – biochemical, NADPH fluorescence, primary screen (AID 623;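 active = NADPH fluorescence slope more negative than the mean of all samples by about 3 SD, 99.7% confidence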;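 note: fluorescence intensity change per second fitted from 20 to 320 s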); details: Recombinant KvBeta, NADPH fluorescence decrease slope, 10 min; at 10 µM; stronger effect = lower value
# [6] = target: Alpha-2C adrenergic receptor (Homo sapiens) (UniProt P18825); experiment: compounds altering alpha2C-coupled GIRK flux – cell-based, HEK293 alpha2C/GIRK1/2, thallium flux, primary screen (AID 624;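 active = fluorescence slope after compound addition differing from the mean of all screened samples at 99.7% confidence, in either direction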;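 note: slope of fluorescence ratio to pre-addition baseline per second over 15 to 24 s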); details: thallium flux BTC fluorescence, at 10 µM, actives lie on both sides
# Alpha-2C adrenergic receptor (Homo sapiens), sequence (P18825 whole entry, looked up): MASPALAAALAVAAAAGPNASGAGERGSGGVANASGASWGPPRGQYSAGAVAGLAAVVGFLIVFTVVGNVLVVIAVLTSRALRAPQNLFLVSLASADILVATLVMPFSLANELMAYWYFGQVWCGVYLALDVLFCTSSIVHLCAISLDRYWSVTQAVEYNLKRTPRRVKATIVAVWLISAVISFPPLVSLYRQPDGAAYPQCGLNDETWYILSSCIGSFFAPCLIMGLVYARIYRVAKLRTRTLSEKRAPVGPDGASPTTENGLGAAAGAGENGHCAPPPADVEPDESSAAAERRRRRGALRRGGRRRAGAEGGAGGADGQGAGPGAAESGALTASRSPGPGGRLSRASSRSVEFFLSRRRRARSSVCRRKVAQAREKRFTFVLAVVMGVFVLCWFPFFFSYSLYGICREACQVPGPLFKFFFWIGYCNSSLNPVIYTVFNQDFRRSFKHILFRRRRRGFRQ
# [7] = blockers of RIG-like receptor reporter activation – cell-based, Sendai virus stimulus, luciferase, 10K MLSCN set, TLR/RLR signaling modifier project, primary screen (AID 602276;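 active = inhibition at or above 50% at 10 µM; inactive = inhibition below 50%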;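 note: firefly luciferase from ISG56 promoter only with Renilla not read in this screen; 0% = Sendai virus plus DMSO and 100% = medium plus DMSO without virus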); details: HEK293 RL24 IRF3 luciferase reporter, at 10 µM, stronger effect = higher value
# [8] = TLR3 IRF3 reporter activation blockers – cell-based, poly I:C stimulus, luciferase, 10K MLSCN set, primary screen (AID 602277;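 active = inhibition of the reporter signal at or above 50%; inactive = inhibition below 50%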); details: HEK293-TLR3 RL24 IRF3 luciferase reporter, at 10 µM, stronger effect = higher value
SMILES,cell count [1],inhibition [1],inhibition of aggregation [2],nuclei count [2] [%],inhibition [3],nuclei count [3] [%],fluorescence slope [4],NADPH fluorescence slope [5],slope [6],inhibition [7],inhibition [8]
NCCN1CCN(CCN)CC1,728,-10% (inactive),-4.6% (inactive),116,-23.9% (inactive),132,-0.436 (inactive),-1.1e-05 (inactive),0.00707 (inactive),12.2% (inactive),18.8% (inactive)
CCN1CCN(C(c2ccc(F)cc2)c2nnnn2Cc2cccs2)CC1 (centres undefined),605,-8.6% (inactive),1.9% (inactive),48.7,-35.5% (inactive),96.1,-0.339 (inactive),1.5e-05 (inactive),0.00582 (inactive),4.23% (inactive),21.4% (inactive)
Clc1ccc(OCc2nc(-c3ccccn3)no2)c(Br)c1,814,1.8% (inactive),4.2% (inactive),95,-1.9% (inactive),121,-0.595 (inactive),-8.6e-06 (inactive),0.00567 (inactive),-31.1% (inactive),-134% (inactive)
O=C(Nc1nc2c(s1)CCCC2)C1COc2ccccc2O1 (centres undefined),695,-13.1% (inactive),30.9% (inactive),110,-26.2% (inactive),114,-0.517 (inactive),-1.6e-05 (inactive),0.00646 (inactive),31% (inactive),-19.8% (inactive)
CCCS(=O)(=O)NCCc1cc2cc(C)c(C)cc2[nH]c1=O,321,-18.8% (inactive),4.2% (inactive),84.9,-16.4% (inactive),106,-0.587 (inactive),-7.5e-05 (inactive),0.0056 (inactive),4.21% (inactive),-4.55% (inactive)
COc1ccccc1OCCSc1nc2ccccc2c(=O)[nH]1,361,3.5% (inactive),-4.7% (inactive),89.3,-49.6% (inactive),86.8,-0.35 (inactive),-5.3e-05 (inactive),0.00628 (inactive),-4.62% (inactive),-5.54% (inactive)
CC(=O)NC(C)c1nc2ccccc2n1C(C)C (centres undefined),588,11.5% (inactive),-2.2% (inactive),98.7,-50.6% (inactive),121,-0.551 (inactive),-2.4e-05 (inactive),0.00604 (inactive),14.5% (inactive),42.2% (inactive)
CC(=O)c1c(C)[nH]c(C(=O)N2CCN(C(=O)c3ccco3)CC2)c1C,233,-19.9% (inactive),9.5% (inactive),94.7,-98.1% (inactive),120,-0.537 (inactive),9e-06 (inactive),0.00697 (inactive),-22.5% (inactive),10.9% (inactive)
CCCN(CCC)C(=O)c1c(C)[nH]c(C(=O)OCC)c1C,740,0.6% (inactive),2% (inactive),109,-78.7% (inactive),106,-0.605 (inactive),-2.3e-05 (inactive),0.00726 (inactive),-15.1% (inactive),-1.04% (inactive)
CCn1c(Cc2ccccc2)nnc1SCC(=O)Nc1ccc(N2CCOCC2)c(Cl)c1,427,0.3% (inactive),-13.2% (inactive),108,-56.2% (inactive),168,-0.441 (inactive),-6.7e-06 (inactive),0.00559 (inactive),14% (inactive),5.26% (inactive)
O=C(C1CCC(CNc2c(N3CCCCC3)c(=O)c2=O)CC1)N1CCc2ccccc2C1 (centres undefined),557,8.9% (inactive),-6.5% (inactive),95.1,44% (inactive),97.9,-0.51 (inactive),-1.9e-05 (inactive),0.00576 (inactive),8.75% (inactive),33.5% (inactive)
O=C(O)CCc1ccc(-c2ccc(Br)cc2)n1CC(=O)O,339,7.5% (inactive),-4.6% (inactive),90,-65% (inactive),112,-0.378 (inactive),-5.5e-05 (inactive),0.00594 (inactive),10.9% (inactive),28.5% (inactive)
COc1ccc(CCNC(=O)c2cc3sc(Cl)cc3n2C)cc1OC,611,4.1% (inactive),-8.1% (inactive),99.5,2.3% (inactive),89,-0.626 (inactive),-4e-05 (inactive),0.00715 (inactive),-15.3% (inactive),-18.8% (inactive)
O=C(OCC(=O)c1ccccc1Br)c1ccccn1,308,2.7% (inactive),-3.7% (inactive),98.4,-10.2% (inactive),95.3,-0.536 (inactive),-4.2e-05 (inactive),0.00716 (inactive),3.27% (inactive),26.5% (inactive)

# From PubChem BioAssay
